The source made the active and inactive calls.
Assays:
[1] = anti-His antibody binders, primary screen, artefact control for SMM control protein annotation, biochemical, small-molecule microarray, 635 nm fluorescence (AID 1128); details: anti-His Alexa647 antibody binding, higher = more signal;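 also: score merges feature fluorescence with signal-to-noise for each printed compound spot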
[2] = test system: Human papillomavirus type 1a E7 protein (residues 1-88); assay: HPV1a E7 small-molecule binders, primary screen, biochemical, small-molecule microarray, residues 1-88, 635 nm (AID 1129); details: small-molecule microarray binding, fluorescence 635 nm; higher = more signal
[3] = target: Focal adhesion kinase 1 (Homo sapiens) (UniProt Q05397); assay: small-molecule microarray binders of FAK, primary screen, biochemical, 635/667 nm fluorescence, BSA, DTT (AID 1130); details: PTK2 binding, 635 nm fluorescence, higher = more signal;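 also: composite of spot emission at 667 nm and signal to noise over triplicate slides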
[4] = test system: Fibrinogen (Alexa647-labelled); assay: fibrinogen binders on compound microarrays, profiling panel, artefact control for SMM control-protein annotation, biochemical, small-molecule microarray, 635/667 nm fluorescence (AID 1131); details: fibrinogen-A647 binding fluorescence, higher = more signal;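 also: z-score merges 667 nm fluorescence with per-spot signal-to-noise over triplicate slides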
[5] = target: Follistatin (Homo sapiens) (UniProt P19883); assay: follistatin binders on small-molecule microarrays, primary screen, biochemical, small-molecule microarray, 635/667 nm fluorescence (AID 1132); details: FST binding, 635 nm fluorescence, higher = more signal
[6] = target: Fibroblast growth factor 2 (Homo sapiens) (UniProt P09038); assay: FGF2 binders on small-molecule microarrays, primary screen, biochemical, small-molecule microarray, 635/667 nm fluorescence (AID 1133); details: small-molecule microarray binding, FGF2, fluorescence 635/667; higher = more signal
[7] = mitochondrial membrane potential change in A549 cells, profiling panel, cell-based, JC-1 fluorescence, basal, 24 h, 100 nL (AID 1138); details: higher = more signal;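 also: A549 lung adenocarcinoma cells under basal conditions with no added stimulus; test concentration not given here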
Lefty1 = Lefty1 binders on small-molecule microarrays, primary screen, biochemical, small-molecule microarray, 635/667 nm fluorescence (AID 1139); details: small-molecule microarray binding, fluorescence 635/667; higher = more signal
[8] = test system: wheat germ agglutinin (Triticum aestivum), Alexa647-labelled; assay: wheat germ agglutinin binders on compound microarrays, profiling panel, artefact control for SMM control-protein annotation, biochemical, small-molecule microarray, 635/667 nm fluorescence (AID 1140); details: WGA-A647 binding, 635 nm fluorescence, higher = more signal;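 also: score merges 667 nm feature emission with signal to noise over triplicate slides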
[9] = target: Luciferin 4-monooxygenase (Photinus pyralis) (UniProt P08659); assay: firefly luciferase enzyme inhibitors, primary screen, biochemical, luminescence, purified enzyme, 2006 set (AID 1141); details: SteadyGlo luminescence, 30 min, higher = more signal, called active from +8 up or from −8 down;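 also: cell-free assay with purified firefly luciferase at 100 ng per well in PBS; test concentration not given here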
Sequence of Luciferin 4-monooxygenase (Photinus pyralis) (P08659 whole entry, looked up): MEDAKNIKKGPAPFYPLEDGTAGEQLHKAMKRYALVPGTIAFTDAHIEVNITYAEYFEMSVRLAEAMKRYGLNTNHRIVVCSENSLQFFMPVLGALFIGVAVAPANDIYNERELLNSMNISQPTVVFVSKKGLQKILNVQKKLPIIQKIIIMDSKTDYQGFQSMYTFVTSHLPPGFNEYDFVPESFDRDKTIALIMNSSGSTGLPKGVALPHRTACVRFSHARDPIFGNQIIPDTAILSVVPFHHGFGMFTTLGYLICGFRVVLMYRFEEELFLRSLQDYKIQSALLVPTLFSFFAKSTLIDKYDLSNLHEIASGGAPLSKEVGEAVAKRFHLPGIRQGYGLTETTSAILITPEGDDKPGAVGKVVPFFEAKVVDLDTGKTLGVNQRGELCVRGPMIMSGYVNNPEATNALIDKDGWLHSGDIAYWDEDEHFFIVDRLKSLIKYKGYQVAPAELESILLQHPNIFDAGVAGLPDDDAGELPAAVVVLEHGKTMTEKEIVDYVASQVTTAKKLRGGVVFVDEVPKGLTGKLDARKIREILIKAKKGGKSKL

Sequence of Fibroblast growth factor 2 (Homo sapiens) (P09038 whole entry, looked up): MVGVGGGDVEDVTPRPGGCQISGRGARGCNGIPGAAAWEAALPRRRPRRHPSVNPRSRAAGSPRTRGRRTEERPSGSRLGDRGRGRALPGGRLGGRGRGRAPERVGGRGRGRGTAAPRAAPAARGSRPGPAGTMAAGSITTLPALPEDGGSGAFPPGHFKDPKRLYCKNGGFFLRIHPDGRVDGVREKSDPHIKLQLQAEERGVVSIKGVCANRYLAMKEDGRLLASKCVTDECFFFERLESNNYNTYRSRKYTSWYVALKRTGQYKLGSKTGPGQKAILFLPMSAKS
Sequence of Follistatin (Homo sapiens) (P19883 whole entry, looked up): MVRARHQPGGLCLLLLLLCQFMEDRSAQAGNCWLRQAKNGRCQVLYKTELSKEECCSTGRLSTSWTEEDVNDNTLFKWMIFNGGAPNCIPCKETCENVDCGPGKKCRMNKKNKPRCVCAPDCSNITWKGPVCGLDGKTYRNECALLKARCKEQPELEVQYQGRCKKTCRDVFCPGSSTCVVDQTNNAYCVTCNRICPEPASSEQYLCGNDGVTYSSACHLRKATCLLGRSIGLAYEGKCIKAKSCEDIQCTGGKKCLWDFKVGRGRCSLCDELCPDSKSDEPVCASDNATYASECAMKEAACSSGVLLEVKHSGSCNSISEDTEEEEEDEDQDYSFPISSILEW
Sequence of Focal adhesion kinase 1 (Homo sapiens) (Q05397 whole entry, looked up): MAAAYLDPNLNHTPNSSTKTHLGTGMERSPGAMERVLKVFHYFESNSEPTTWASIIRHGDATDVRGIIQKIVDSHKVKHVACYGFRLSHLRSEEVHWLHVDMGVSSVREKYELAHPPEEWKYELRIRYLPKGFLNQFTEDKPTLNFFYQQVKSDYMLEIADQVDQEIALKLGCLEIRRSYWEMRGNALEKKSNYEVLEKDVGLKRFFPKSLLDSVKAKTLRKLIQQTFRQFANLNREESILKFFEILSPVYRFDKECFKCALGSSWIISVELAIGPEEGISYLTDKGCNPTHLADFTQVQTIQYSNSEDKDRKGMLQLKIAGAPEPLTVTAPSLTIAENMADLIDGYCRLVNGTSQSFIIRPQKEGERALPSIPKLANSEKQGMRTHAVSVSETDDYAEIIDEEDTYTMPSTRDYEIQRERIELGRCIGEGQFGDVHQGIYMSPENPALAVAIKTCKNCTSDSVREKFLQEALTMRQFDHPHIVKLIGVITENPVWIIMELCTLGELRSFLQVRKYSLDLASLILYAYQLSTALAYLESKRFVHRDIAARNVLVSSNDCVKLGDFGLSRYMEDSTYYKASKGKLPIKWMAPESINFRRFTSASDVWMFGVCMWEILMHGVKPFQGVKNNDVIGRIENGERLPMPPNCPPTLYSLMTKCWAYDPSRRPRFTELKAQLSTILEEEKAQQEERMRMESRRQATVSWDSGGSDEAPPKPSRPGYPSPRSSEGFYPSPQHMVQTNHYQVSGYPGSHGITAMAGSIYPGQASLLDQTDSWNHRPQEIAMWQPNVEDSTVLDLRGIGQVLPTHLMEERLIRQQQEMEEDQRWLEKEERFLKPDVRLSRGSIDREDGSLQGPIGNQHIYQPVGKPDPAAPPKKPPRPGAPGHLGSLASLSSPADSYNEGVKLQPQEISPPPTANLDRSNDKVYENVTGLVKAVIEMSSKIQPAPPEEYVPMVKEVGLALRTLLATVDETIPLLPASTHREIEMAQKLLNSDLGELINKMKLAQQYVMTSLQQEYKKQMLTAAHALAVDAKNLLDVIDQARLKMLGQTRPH

| Structure (SMILES) | composite z-score [1] | composite z-score [2] | composite z-score [3] | composite z-score [4] | composite z-score [5] | composite z-score [6] | z-score [7] | composite z-score (Lefty1) | composite z-score [8] | z-score [9] |
| --- | --- | --- | --- | --- | --- | --- | --- | --- | --- | --- |
| COc1ccc(CCN2C(=O)[C@@]3(Cc4ccccc42)c2ccccc2C(=O)N(Cc2ccccc2C(F)(F)F)[C@H]3c2ccc(CO)cc2)cc1 | 0.752 | -0.175 | -0.324 | 0.732 | 1.12 | 0.83 | -0.963 | 0.541 | 0.461 | 0.642 (inactive) |
| [N-]=[N+]=NCc1ccccc1[C@@H]1OC(c2ccc(OCCCO)cc2)=N[C@]1(CCS(=O)(=O)c1ccccc1)C(=O)NCc1ccccc1 | 1.82 | 1.21 | 0.878 | 0.964 | 1.47 | 1.37 | -0.338 | 1.49 | 1.27 | -0.375 (inactive) |
| COC(=O)[C@@]1(Cc2ccc(F)cc2)[C@H]2c3cc(C(=O)N(C)C)n(Cc4ccc(S(C)(=O)=O)cc4)c3C[C@H]2CN1C(=O)c1ccccc1 | 0.904 | 0.941 | 1.16 | 1.01 | 0.158 | 0.0722 | 0.521 | -0.224 | 0.766 | 0.202 (inactive) |
| CCOC(=O)C=Cc1cc([N+](=O)[O-])ccc1O | -0.59 | -0.455 | -0.0779 | -0.429 | -0.907 | -0.652 | -2.31 | -0.83 | -0.0396 | 1.38 (inactive) |
| CC(C)(C)OC(=O)CC[C@]1(C(=O)NCC(O)CO)COC(c2ccc(OCCCO)cc2)=N1 (stereo not given in full) | 1.97 | 1.22 | 0.472 | 0.936 | -0.255 | -0.473 | -0.328 | -0.35 | 0.879 | 0.438 (inactive) |
| COCCOC(=O)N1C(=O)[C@@]2(c3cc(C#CC4=CCCCC4)ccc31)[C@H](C(=O)N1CCc3cc(OC)c(OC)cc3C1)[C@H]1C(=O)O[C@H](c3ccccc3)[C@H](c3ccccc3)N1[C@@H]2c1ccc(OCCO)cc1 | 1.2 | 1.14 | 0.756 | 0.868 | 1.15 | 1.16 | -1.21 | 1.1 | 0.118 | -1.09 (inactive) |
| CCCN1C(=O)[C@]2(CCS(=O)(=O)c3ccccc3)N=C(c3ccc(OCCCO)cc3)O[C@@H]2c2ccccc21 | 1.02 | 1.21 | 0.554 | 0.967 | 0.958 | 0.408 | 0.535 | 0.576 | 0.737 | 0.54 (inactive) |
| O=C1C2C=CC(C(O)C(c3ccccc3)c3ccccc3)N(n3cnnc3)C2C(=O)N1Cc1ccccc1 (stereo not given) | 0.305 | 1.21 | 0.638 | 0.977 | 0.552 | 1.54 | -0.806 | 0.0063 | 0.131 | 1.01 (inactive) |
| CC(C)(C)OC(=O)CC[C@@]1(C(=O)NCCN2CCOCC2)N=C(c2ccc(OCCCO)cc2)O[C@@H]1c1ccccc1N=[N+]=[N-] | 0.22 | 1.2 | 1.21 | 0.554 | 1.18 | -0.156 | 1.26 | -0.0836 | 0.0832 | -9.63 (active) |
| C=CCN1C(=O)[C@]2(O[C@H](CCO)[C@@H]([Si](C)(C)c3ccc(OC)cc3)[C@@H]2C)c2cc(N3C(=O)c4cccc5cccc3c45)ccc21 | 0.987 | 0.98 | 1.05 | 0.541 | 0.644 | 0.65 | -0.855 | 0.777 | 0.393 | -0.225 (inactive) |
| COCCCNC(=O)[C@@]1(Cc2ccccc2)N=C(c2ccc(OCCCO)cc2)O[C@H]1c1ccccc1 | 3.17 | 1.26 | 0.102 | 0.959 | 0.448 | 0.706 | 0.26 | -0.559 | 1.11 | -0.391 (inactive) |
| CN1C(=O)C2C=CC(C(O)C3=C[C@H]4C[C@@H](C3)C4(C)C)N(Nc3ccccc3)C2C1=O (stereo not given in full) | 0.274 | 1.19 | 0.608 | 0.816 | 1.18 | 0.0364 | -0.838 | 0.446 | 0.782 | -0.179 (inactive) |
| [N-]=[N+]=NCc1ccccc1C[C@@]1(C(=O)NCC(O)CO)N=C(c2ccc(OCCCO)cc2)O[C@@H]1c1ccccc1N=[N+]=[N-] (stereo not given in full) | 2.41 | 1.22 | 1.22 | 0.962 | 1.38 | 1.58 | -0.043 | -0.709 | 1.15 | -3.13 (inactive) |
| COC(=O)[C@@]1(Cc2ccc(F)cc2)[C@H]2c3cc(C(=O)N4CCCC4)n(Cc4ccc(C)o4)c3C[C@H]2CN1C(=O)c1ccccc1 | 1.69 | 1.07 | 1.05 | 0.952 | 0.4 | -0.708 | 0.821 | 0.181 | 0.794 | -13.4 (active) |
| CC(C)(C)C(=O)N[C@@H](c1ccc(Cl)cc1)[C@]1(C)C[C@H]1C1CCCCC1 | 0.893 | 1.21 | 1.19 | 1.02 | 0.279 | -0.386 | 2.63 | -0.775 | 0.537 | 0.542 (inactive) |
| COc1ccc([Si](C)(C)[C@H]2[C@H](CC(=O)N3CCC[C@H]3CO)O[C@@]3(C(=O)N(Cc4cccc(N5C(=O)c6cccc7cccc5c67)c4)c4ccccc43)[C@@H]2C)cc1 | 0.874 | 0.614 | 0.209 | 0.94 | 1.17 | 0.7 | 1.57 | 1.52 | 0.571 | -0.75 (inactive) |
| CCCC[C@@H]1C[C@H]1[C@@H](NC(=O)c1ccco1)c1ccc(Cl)cc1 | 1.26 | 1.2 | 0.998 | 0.939 | 0.0863 | -0.488 | 1.88 | -0.406 | 1.21 | 1.17 (inactive) |
| COCC(=C=CC[C@@H](O)c1ccccc1OCCO)C[C@@H](O)c1cc(Cl)cc(Cl)c1O | 0.819 | 1.23 | 0.14 | 0.867 | 1.24 | 1.21 | -0.41 | 0.666 | 0.289 | -1.02 (inactive) |
| C=CCC(OC(C)=O)[C@@H]1[C@@H](N(Cc2ccc(-c3cccc(C(F)(F)F)c3)o2)C(=O)Cc2ccc(F)cc2)c2cc(OCCCO)ccc2N1C(=O)Cc1ccc(OC)cc1 (stereo not given in full) | -0.775 | -2.07 | -0.572 | -0.0256 | 0.346 | -0.308 | 0.812 | -0.0727 | 0.114 | 0.175 (inactive) |
| COC(=O)[C@@]1(Cc2ccccc2)[C@H]2c3cc(C(=O)N(C)C)n(CCSCCO)c3C[C@H]2CN1C(=O)c1ccccc1 | 1.25 | 1.2 | 0.342 | 0.632 | -0.347 | -0.299 | 0.599 | -0.84 | 0.879 | 1.14 (inactive) |
| O=C(O)[C@@]1(CCS(=O)(=O)c2ccccc2)COC(c2ccc(OCCCO)cc2)=N1 | -0.777 | -0.0191 | -0.283 | -1.2 | 0.0153 | -0.23 | -0.487 | -1.34 | -0.0996 | 0.299 (inactive) |
| C=CC[C@@]1(C(N)=O)N=C(c2ccc(OCCCO)cc2)O[C@@H]1c1ccccc1CN=[N+]=[N-] | 2.78 | 1.17 | -0.111 | 0.968 | 1.08 | 0.107 | -0.95 | -0.344 | 1.52 | -1.35 (inactive) |
| CN(C)C(=O)[C@]1(Cc2ccccc2N=[N+]=[N-])N=C(c2ccc(OCCCO)cc2)O[C@@H]1c1ccccc1 | 1.03 | 1.22 | 0.633 | 0.882 | 1.31 | 1.58 | 1.71 | 0.0484 | 0.986 | -1.08 (inactive) |
| CO[C@H]1O[C@H](CO)[C@@H](OC(=O)Nc2ccc(Br)cc2)[C@H](OC(=O)c2cc3ccccc3[nH]2)[C@H]1OC(=O)c1cc2ccccc2[nH]1 | 1.69 | 1.14 | 0.468 | 0.967 | 0.729 | 0.355 | -1.07 | 0.311 | 0.723 | -1.75 (inactive) |
